In all, about 1,400 sequences were measured (“thermal melting temperature (Tm) of peptide-HLA complex”: median about 60, lowest 2% from about 45 on). The full list was thinned out, with the lowest values kept by preference.
Target: HLA-B*07:02
Test: thermal melting temperature (Tm) of peptide-HLA complex; higher = more thermostable pHLA complex
Conditions: C1R-B*07:02
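Further: lysates heated 10 min at 37–73 °C, complexes pulled down with pan-HLA I antibody, peptide signal by DIA-MS relative to 37 °C, Tm where half the complex is unfolded.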

Question: With LPHEVDKSEL as the sequence, how does the thermal melting temperature read?
Answer: 44.8 °C

Question: YPNERFELL was tested. Which thermal melting temperature did it give?
Answer: 63.1 °C

Question: For IPRPEVQAL, which thermal melting temperature is on record?
Answer: 54.1 °C

Question: Which thermal melting temperature does the source give for FIRNRTLQL here?
Answer: 61.5 °C

Question: Which thermal melting temperature does the source give for MPARWLTHL here?
Answer: 55 °C

Question: How did the thermal melting temperature turn out when RPVLWVGV was run?
Answer: 60.8 °C

Question: For NPMVTGTSV, which thermal melting temperature is on record?
Answer: 56.3 °C

Question: Which thermal melting temperature does the source give for HPISNNNSL here?
Answer: 41.6 °C

Question: Which thermal melting temperature does the source give for SPRGAGYLF here?
Answer: 63 °C

Question: With MPKVKTIEL as the sequence, how does the thermal melting temperature read?
Answer: 56.4 °C

Question: For MPKLRVLEL, which thermal melting temperature is on record?
Answer: 57.1 °C

Question: Which thermal melting temperature does the source give for QPVAGRPSL here?
Answer: 55.8 °C

Question: HPISSEELLSL was tested. Which thermal melting temperature did it give?
Answer: 58.6 °C

Question: Which thermal melting temperature does the source give for QPNLKLLAM here?
Answer: 62.9 °C

Question: SPVLRNFTF was tested. Which thermal melting temperature did it give?
Answer: 41.7 °C

Question: With SPHPGLLL as the sequence, how does the thermal melting temperature read?
Answer: 61 °C

Question: Which thermal melting temperature does the source give for LPRTPSYSI here?
Answer: 62.1 °C

Question: How did the thermal melting temperature turn out when LPGLRDLVL was run?
Answer: 61.7 °C

Question: With KPHIGLTEL as the sequence, how does the thermal melting temperature read?
Answer: 60.7 °C

Question: How did the thermal melting temperature turn out when VPQVKASAL was run?
Answer: 59 °C

Question: How did the thermal melting temperature turn out when RPFFPLTATL was run?
Answer: 49.6 °C

Question: APRSVAVSSI was tested. Which thermal melting temperature did it give?
Answer: 59.4 °C

Question: APSDLRTIQTF was tested. Which thermal melting temperature did it give?
Answer: 62.8 °C

— the supplement of paper PMC7726561
